Values without a mark were called inactive. Active and inactive are the calls of the source.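 How the source made its calls, unless noted: active means mean inhibition above 46.5%, the solvent-only control mean plus 3 SD; inactive means the rest.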

One test concerns transactivating tegument protein VP16 (Human herpesvirus 1). The test can be described thus: VP16 transactivation reporter inhibitors, counter-screen for SRC2 inhibitor project, cell-based, luminescence, single concentration (AID 652007; in the data active means inhibition above about 36%). To be noted: cell-based VP16 transactivation luciferase reporter, at 8.9 µM, active compounds read high. On the technique in general: Counterscreens check selectivity or assay interference.
By inhibition is commonly meant the relative decrease from the control value, in per cent. As to `CCCSc1nnc(Sc2nnnn2-c2ccccc2)s1`, the inhibition is 7.33%.

On to `COc1ccc(CCNC(=S)N2CCC(C(=O)c3ccc(F)cc3)CC2)cc1OC`, for which the inhibition is 11.5%.

For the compound `O=[N+]([O-])c1ccc(S(=O)(=O)c2ccccc2)nc1`, the inhibition was 51.9% (active).

For the compound `CC(C)(C)c1ccc(Cn2c(=O)cnc3ccccc32)cc1`, the inhibition is 22.6%.

Regarding `COc1ccc(OCCCCn2c(CO)nc3ccccc32)cc1`, the inhibition is -6.88%.

Consider `COc1ccc(C(=O)/C=C/Nc2ccccn2)cc1`, for which the inhibition was 3.41%.

Turning to `CCc1ccc(CNC(=O)c2cc3c(C)nc4ccccc4c3o2)cc1`, the inhibition was 20.6%.

In the case of `Nc1nc(CCl)nc(Nc2ccccc2)n1`, the inhibition is -25.1%.

`Cn1nc(C(C)(C)C)cc1C(=O)N1CCCCC1c1cc(C(=O)Nc2ccccc2Cl)no1` (stereo not given): the inhibition was 7.65%.

In the case of `NNC(=O)COc1ccc(-c2nccc(-c3ccc(F)cc3)n2)cc1`, the inhibition is -14.6%.

Take `COc1ccc(NC(=O)c2cccc(N3C(=O)c4cccc([N+](=O)[O-])c4C3=O)c2)cc1`: the inhibition is -32.3%.

As to `CC1CCc2c(sc3nc(CSc4ncn[nH]4)[nH]c(=O)c23)C1` (stereo not given), the inhibition was 33%.

Regarding `O=C(O)CCCc1nc(-c2ccc(Cl)cc2)no1`, the inhibition is 20.7%.

With `Cc1oc(-c2cccc3ccccc23)nc1CN1CCN(c2ncnc3ccccc23)CC1`, the inhibition is -22.1%.

In the case of `CCOC(=O)C1(Cc2ccccc2)CCN(Cc2ccnc3ccccc23)CC1`, the inhibition was -2.44%.

With `O=C(Nc1nnc(SCCN2CCOCC2)s1)C1CC(=O)N(c2ccccc2)C1` (stereo not given), the inhibition was 1.56%.

Consider `COc1ccc(C(=O)OCC(=O)Nc2ccc3c(c2)OCCO3)c(OC)c1`, for which the inhibition was 6.79%.

Consider `NC(=O)CC(NC(=O)c1ccc(Br)cc1)c1ccc(N2CCCCCC2)c([N+](=O)[O-])c1` (stereo not given), for which the inhibition is 9.13%.

For `O=C(Cc1ccc([N+](=O)[O-])cc1)Nc1cccc(C(=O)N2CCCCC2)c1`, the inhibition is 13.5%.

With `CCOC(=O)Cc1ccc(NC(=O)c2ccc(C(C)(C)C)cc2)cc1`, the inhibition is -47.1%.

Consider `Cc1cccnc1CN1CCN(C(=O)c2cc(COc3ccc4ncccc4c3)on2)CC1`, for which the inhibition was 8.23%.

With `C=C1CCC2C(C)(C)CCC[C@]2(C)[C@H]1CC1=C(O)C(=O)C(CO)=CC1=O` (stereo not given in full), the inhibition was 93.6% (active).

Turning to `O=C(N=C1SC2CS(=O)(=O)CC2N1Cc1ccccc1)C1CCCO1` (stereo not given), the inhibition was -0.59%.

Consider `COc1cc(OC)c(-c2c3cc(O)c(=O)cc-3oc3cc(O)c(O)cc23)cc1OC`, for which the inhibition is 9.48%.

Take `C=CC(=O)NN(C)c1ncc(C(F)(F)F)cc1Cl`: the inhibition is 15.4%.

A further test deals with Nuclear receptor coactivator 2 (Homo sapiens) (UniProt Q15596). Briefly: SRC2 coactivator transcriptional activity inhibitors, confirmation, cell-based, luminescence, HEK293, triplicate (AID 652008).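 Further: 0% = DMSO-treated cells and 100% = Gossypol at 36 µM.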 To be noted: HEK293 GAL4-SRC2 luciferase reporter, at 8.9 µM, active compounds read high. For orientation: A reporter such as luciferase makes a cellular process visible.
Nuclear receptor coactivator 2 (Homo sapiens), sequence (Q15596 whole entry, looked up, the tested form may be a part): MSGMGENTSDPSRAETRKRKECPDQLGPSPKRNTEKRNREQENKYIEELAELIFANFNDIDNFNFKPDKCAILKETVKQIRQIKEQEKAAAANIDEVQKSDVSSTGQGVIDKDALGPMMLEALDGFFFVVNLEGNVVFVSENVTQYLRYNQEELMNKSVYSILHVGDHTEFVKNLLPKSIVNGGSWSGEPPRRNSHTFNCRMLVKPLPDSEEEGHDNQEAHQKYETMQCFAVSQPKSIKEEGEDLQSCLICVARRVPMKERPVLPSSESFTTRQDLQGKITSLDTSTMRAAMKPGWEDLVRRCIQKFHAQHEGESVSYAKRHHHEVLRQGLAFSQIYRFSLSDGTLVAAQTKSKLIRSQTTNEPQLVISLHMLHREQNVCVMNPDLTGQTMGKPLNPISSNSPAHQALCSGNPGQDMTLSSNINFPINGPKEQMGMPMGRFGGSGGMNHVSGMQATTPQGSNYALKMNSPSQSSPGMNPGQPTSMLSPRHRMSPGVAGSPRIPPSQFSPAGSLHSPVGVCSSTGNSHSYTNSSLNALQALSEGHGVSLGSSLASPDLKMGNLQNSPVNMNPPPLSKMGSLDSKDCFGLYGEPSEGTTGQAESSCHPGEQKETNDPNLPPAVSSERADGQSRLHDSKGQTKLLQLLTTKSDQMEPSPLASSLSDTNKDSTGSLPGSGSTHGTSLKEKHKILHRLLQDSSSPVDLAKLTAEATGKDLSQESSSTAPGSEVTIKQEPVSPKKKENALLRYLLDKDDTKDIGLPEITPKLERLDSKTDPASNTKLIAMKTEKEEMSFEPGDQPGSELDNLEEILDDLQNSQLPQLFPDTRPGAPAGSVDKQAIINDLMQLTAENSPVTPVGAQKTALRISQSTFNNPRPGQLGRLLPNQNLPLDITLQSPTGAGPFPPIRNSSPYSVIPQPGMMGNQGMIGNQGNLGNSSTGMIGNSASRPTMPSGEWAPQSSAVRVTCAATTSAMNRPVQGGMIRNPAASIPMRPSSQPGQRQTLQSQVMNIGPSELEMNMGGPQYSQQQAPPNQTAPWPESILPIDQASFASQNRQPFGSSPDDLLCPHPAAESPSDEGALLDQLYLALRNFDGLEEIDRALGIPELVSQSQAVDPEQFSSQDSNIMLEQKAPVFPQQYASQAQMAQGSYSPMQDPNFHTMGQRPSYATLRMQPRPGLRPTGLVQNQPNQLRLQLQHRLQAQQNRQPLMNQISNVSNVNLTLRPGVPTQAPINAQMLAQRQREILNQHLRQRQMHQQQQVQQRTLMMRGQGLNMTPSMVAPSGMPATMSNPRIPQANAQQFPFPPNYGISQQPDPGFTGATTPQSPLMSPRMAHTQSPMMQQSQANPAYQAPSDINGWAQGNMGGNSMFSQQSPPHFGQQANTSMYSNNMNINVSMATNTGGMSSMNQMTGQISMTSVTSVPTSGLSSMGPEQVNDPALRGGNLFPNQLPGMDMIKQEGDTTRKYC
`Cc1ccc(C2CC(c3cccs3)=NN2C(=O)CCl)cc1` (stereo not given): the inhibition is 38.9%.

In the case of `COc1cccc(NC(=O)c2cc(Cl)nnc2Cl)c1`, the inhibition was 44%.

`Cc1nnc(SCC2=C(C(=O)O)N3C(=O)C(NC(=O)Cn4nc(C)c(Cl)c4C)C3SC2)s1` (stereo not given): the inhibition is -7.12%.

In the case of `Cc1ccc(C(=O)NC(=S)Nc2ccc(-c3cc4ccccc4oc3=O)cc2)c(C)c1`, the inhibition was 19.5%.

For the compound `CCS(=O)(=O)c1ncc(Cl)c(C(=O)Nc2ccc(S(=O)(=O)N(C)c3ccccc3)cc2)n1`, the inhibition is 98% (active).

For the compound `CCn1c(Oc2ccccc2)nc2c1c(=O)n(C)c(=O)n2C`, the inhibition is 42.6%.

Turning to `COCCNC(=O)/C(C#N)=C/c1cc(C(C)C)c(OC)cc1C`, the inhibition is 16.8%.

As for `O=C(c1ccc(S(=O)(=O)Cc2cc(F)ccc2F)c([N+](=O)[O-])c1)N1CCOCC1`, the inhibition was 13.5%.

With `Cc1nc(SCCC(=O)O)c2cc(-c3ccccc3)sc2n1`, the inhibition was 80.1% (active).

Consider `Clc1ccccc1/C=C/c1nc(-c2ccccn2)no1`, for which the inhibition is 18.9%.

On to `COc1ccc(/C=C2\SC(=S)N(CCCC(=O)NNC(=O)c3ccccc3O)C2=O)cc1`, for which the inhibition was 93.1% (active).

With `Cc1ccoc1C(=O)Nc1ccc(CC(=O)O)cc1`, the inhibition is 83.4% (active).

Turning to `Cc1ccc(-n2c(C)c([N+](=O)[O-])c3ccc(O)cc32)cc1`, the inhibition was 47.5% (active).

For `O=C(CCl)Nc1cccc(S(=O)(=O)NC2=NCCC2)c1`, the inhibition is 38.1%.

`Cc1cc(Cl)c(S(=O)(=O)N2CCN(c3ccccn3)CC2)cc1OCC(=O)NC1CCCCC1`: the inhibition was 16.3%.

As to `CCCSc1nnc(Sc2nnnn2-c2ccccc2)s1`, the inhibition was 16.8%.

As to `COc1ccc(CCNC(=S)N2CCC(C(=O)c3ccc(F)cc3)CC2)cc1OC`, the inhibition was 20.5%.

Consider `O=[N+]([O-])c1ccc(S(=O)(=O)c2ccccc2)nc1`, for which the inhibition is 36%.

Consider `CC(C)(C)c1ccc(Cn2c(=O)cnc3ccccc32)cc1`, for which the inhibition was 56.7% (active).

Turning to `COc1ccc(OCCCCn2c(CO)nc3ccccc32)cc1`, the inhibition is -14.2%.

Consider `COc1ccc(C(=O)/C=C/Nc2ccccn2)cc1`, for which the inhibition is 30.8%.

For `CCc1ccc(CNC(=O)c2cc3c(C)nc4ccccc4c3o2)cc1`, the inhibition was 10.3%.

In the case of `Nc1nc(CCl)nc(Nc2ccccc2)n1`, the inhibition was 8.83%.

On to `Cn1nc(C(C)(C)C)cc1C(=O)N1CCCCC1c1cc(C(=O)Nc2ccccc2Cl)no1` (stereo not given), for which the inhibition is 13.2%.

On to `NNC(=O)COc1ccc(-c2nccc(-c3ccc(F)cc3)n2)cc1`, for which the inhibition is 32.3%.

As for `COc1ccc(NC(=O)c2cccc(N3C(=O)c4cccc([N+](=O)[O-])c4C3=O)c2)cc1`, the inhibition is -27.1%.

Consider `CC1CCc2c(sc3nc(CSc4ncn[nH]4)[nH]c(=O)c23)C1` (stereo not given), for which the inhibition was 35.2%.

Take `O=C(O)CCCc1nc(-c2ccc(Cl)cc2)no1`: the inhibition was 30%.

As to `Cc1oc(-c2cccc3ccccc23)nc1CN1CCN(c2ncnc3ccccc23)CC1`, the inhibition was 5.63%.

As for `CCOC(=O)C1(Cc2ccccc2)CCN(Cc2ccnc3ccccc23)CC1`, the inhibition is 14.6%.

For the compound `O=C(Nc1nnc(SCCN2CCOCC2)s1)C1CC(=O)N(c2ccccc2)C1` (stereo not given), the inhibition was -15.8%.

Regarding `COc1ccc(C(=O)OCC(=O)Nc2ccc3c(c2)OCCO3)c(OC)c1`, the inhibition is -39%.

For `NC(=O)CC(NC(=O)c1ccc(Br)cc1)c1ccc(N2CCCCCC2)c([N+](=O)[O-])c1` (stereo not given), the inhibition is 23.3%.

Take `O=C(Cc1ccc([N+](=O)[O-])cc1)Nc1cccc(C(=O)N2CCCCC2)c1`: the inhibition is 23.7%.

As to `CCOC(=O)Cc1ccc(NC(=O)c2ccc(C(C)(C)C)cc2)cc1`, the inhibition is 63.9% (active).

For the compound `Cc1cccnc1CN1CCN(C(=O)c2cc(COc3ccc4ncccc4c3)on2)CC1`, the inhibition was 15.3%.

For the compound `C=C1CCC2C(C)(C)CCC[C@]2(C)[C@H]1CC1=C(O)C(=O)C(CO)=CC1=O` (stereo not given in full), the inhibition was 98.8% (active).

As for `O=C(N=C1SC2CS(=O)(=O)CC2N1Cc1ccccc1)C1CCCO1` (stereo not given), the inhibition is -2.87%.

Regarding `COc1cc(OC)c(-c2c3cc(O)c(=O)cc-3oc3cc(O)c(O)cc23)cc1OC`, the inhibition was 3.62%.

Regarding `C=CC(=O)NN(C)c1ncc(C(F)(F)F)cc1Cl`, the inhibition is 7.42%.

These data come from PubChem BioAssay.
